Screening data (PubChem)
Rows were chosen to be rich in hits. Some 17% of all compounds tested hit in one or more screens of this group.
HepG2 viability – kills HepG2 cells in TGF-b inhibitor counter-screen | AID 588856 | hit rate 0.76% among 410,000 | Potency, µM (doses to about 46.1 µM), inactives show at the highest dose activity change, negative = cytotoxicity, most hits filed as cytotoxic | HepG2 CAGA-GFP viability, ATP luminescence, 18 h
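CellTiter-Glo luminescence gave cytotoxicity after 18 hours at 37 degrees C. The cells were HepG2 CAGA-GFP in 1% FBS DMEM, stimulated with 500 pg/mL TGF-beta after compound addition. %Activity was normalised to no-cell wells (complete cell-killing) and DMSO (no toxicity), and curves were fitted and classified.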
TGFb inhibitor – TGF-b pathway inhibition. HepG2 CAGA-GFP TGF-b/SMAD3 reporter, GFP fluorescence, 18 h; TGF-beta stimulated, 500 pg/mL final. Potency, µM (titrated, usually from 46.1 µM), inactives show at the top dose activity, negative = inhibition, usual class: inhibitors. hit rate 1.2% among 410,000. AID 588855; also: % is scaled to controls: 0 for no effect and ±100 for the full control effect; nearly all actives have a fitted effect of over 65% in size
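GFP signal (ex488/em500-530) from TGF-beta-stimulated HEPG2 CAGA-GFP cells, 500 pg/mL final, 18 h at 37 degrees C in DMEM plus 1% FBS, normalized to unstimulated and DMSO-stimulated controls.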
TDP1 cell noCPT – qHTS for Inhibitors of human tyrosyl-DNA phosphodiesterase 1 (TDP1): qHTS in cells in absence of CPT; DT40 Tdp1-/- hTDP1 cells, no CPT, ATP luminescence, 48 h; Potency, µM (top dose mostly 46.2 µM), for the others: at the highest dose activity change, negative = growth inhibition, usual class: inhibitors; hit rate 15% among 420,000; AID 686978, 2013; also: % is scaled to controls: 0 for no effect and ±100 for the full control effect; nearly all actives have a fitted effect of over 55% in size
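No-CPT arm: Tdp1-/-;hTDP1 DT40 cells (400/well) plus compounds, incubated ≥48 hr at 37 °C. Readout CellTiter-Glo luminescence.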
ATXN2 expr inh – reduces ATXN2 reporter expression in HEK-293 cells. HEK-293 ATXN2-luciferase reporter, luminescence, 24 h. Potency, µM (doses to about 57 µM), without a hit: top-dose activity change, negative = inhibition, actives largely listed as inhibitors. hit rate 0.72% among 360,000. AID 1745845; also: % is scaled to controls: 0 for no effect and ±100 for the full control effect; nearly all actives have a fitted effect of over 55% in size
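qHTS (up to 57 uM final) was run with 24 h compound exposure of reporter cells at 37 °C. Each well was multiplexed: SteadyGlo luminescence measured ATXN2-luciferase expression after a fluorogenic Gly-Phe-AFC viability readout (25 uM final).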
TDP1 cell CPT – growth inhibition of DT40 Tdp1-/-;hTDP1 cells with camptothecin (screen for TDP1 inhibitors). chicken DT40 Tdp1-/-;hTDP1 cells + 20 nM CPT, ATP luminescence, 48 h. Potency, µM (titrated, usually from 46.2 µM), without a hit: at the highest dose activity change, negative = growth inhibition, actives largely listed as inhibitors. hit rate 12% among 420,000; also: % is scaled to controls: 0 for no effect and ±100 for the full control effect; nearly all actives have a fitted effect of over 55% in size
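Chicken DT40 Tdp1-/- cells complemented with human TDP1, 400 cells/well, exposed to compounds plus 20 nM camptothecin for at least 48 h at 37 C; viability read as ATP content by CellTiter-Glo luminescence.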
ATXN viability – viability counter-screen for ATXN expression inhibitors. Potency, µM (series often up to 56.7 µM), usual class: cytotoxic. S2 cells (HEK-293 line with an ATXN2-luciferase reporter) viability, CellTiter-Fluor protease fluorescence, 24 h. AID 651635. hit rate 0.49% among 400,000; also: nearly all actives have a fitted effect of over 40% in size
Starred values were filed as active, the others as inactive; i = inactive; ? = inconclusive; . = not tested or not shown; [ ] = another dose, or the depositor's remark. Calls follow the shape of the dose curve; as a rule, active = well fitted curve in the direction sought with a large enough effect; inconclusive = small, poorly fitted or top-dose-only effect, or another doubt; inactive = no such curve, though single readings can be large; an effect the other way counts as inactive or inconclusive. Potency is read from the fitted curve at half-maximal effect.

SMILES | HepG2 viability | TGFb inhibitor | TDP1 cell noCPT | ATXN2 expr inh | TDP1 cell CPT | ATXN viability
Cc1nc(-c2cccc(NC(=O)c3ccco3)c2)cs1 | -1% | -9% | -28% | 9% | -17% | i
CSc1ccc(CCNC(=O)C2CCCN(c3ncnc4c3nc3n4CCCCC3)C2)cc1 (centres undefined) | -19% | -17% | ? | -12% | ? | i
O=C(c1cnccn1)N1CCC2(CC1)CCN(C(c1ccccc1)c1ccccc1)CC2 | . | . | ? | . | -4% | .
Cc1ccccc1Nc1nnc(SCc2cc(=O)n3ccsc3n2)s1 | -24% | -5% | 16µM* | 19% | ? | i
Cc1ccc(-n2c(O)c(/C=N/Nc3ccc(S(=O)(=O)N4CCOCC4)cc3[N+](=O)[O-])c3ccccc3c2=O)c(C)c1 | -47% | ? | 12µM* | ? | 21µM* | ?
CCOc1ccc(-c2nnc(-c3ccccc3)o2)cc1 | 4% | 0% | ? | -1% | -1% | i
CCCn1nc(NS(=O)(=O)c2cccc3nonc23)c2cc3cccc(C)c3nc21 | -47% | ? | -28% | . | -24% | i
Cc1ccc([N+](=O)[O-])cc1S(=O)(=O)N1CCn2cccc2C1c1ccccc1 (centres undefined) | 3% | -2% | ? | -6% | 21µM* | ?
CC(C)CCc1noc(CN2CCC(CCN3CCCC3=O)CC2)n1 | 2% | -6% | -25% | -7% | -6% | i
CCc1nc2ccc(C(=O)NCCCN3CCCC3=O)cn2c1N(C)C(=O)c1cccc(OC)c1 | -7% | 1% | -6% | 12% | 2% | i
CCCCNC(=NCc1cccc(C(F)(F)F)c1)Nc1ccccc1 | -186% | 0% | 10µM* | ? | 13µM* | i
c1ccc(-n2c3ccccc3c3ccccc32)cc1 | -5% | -1% | ? | 1% | ? | i
COc1cccc(NC(=O)CC(C)S(=O)(=O)c2ccc3c(c2)NC(=O)CO3)c1 (centres undefined) | -3% | 14% | ? | -2% | -12% | i
COc1ccc(-c2cc(C(F)(F)F)n3nc(C(=O)N(C)Cc4ccccc4)cc3n2)cc1OC | -9% | 3% | ? | -17% | 16µM* | ?
COc1ccccc1NC(=O)Cn1nnc(-c2ccccc2NS(=O)(=O)c2ccccc2)n1 | 5% | -10% | 18µM* | -17% | 13µM* | i
CCCCc1c(Cc2cccc(F)c2)ncn1CCc1ccccc1OC | . | . | 13µM* | 14µM* | ? | 18µM*
COc1ccc(N2CCN(C(CNS(=O)(=O)c3ccc4c(c3)OCCO4)c3ccco3)CC2)cc1 (centres undefined) | -41% | 0% | ? | -20% | 13µM* | i
COc1ccc(Cc2c(C3CCCCC3)nc3c(Cl)cc(C(F)(F)F)cn23)c(C)c1 | . | . | ? | 2% | 18µM* | ?
CCN(C(=O)COC(=O)CCC(=O)c1cccs1)c1c(N)n(Cc2ccccc2)c(=O)[nH]c1=O | -16% | 17% | -12% | -3% | 0% | i
CC(C)n1nnnc1C1c2ccccc2C(=O)N1CCCN1CCOCC1 (centres undefined) | . | . | -27% | -2% | 11% | ?
O=[N+]([O-])c1nn(-c2ccc3c(c2)OCCO3)n(O)c1=NCCCO | -21% | -4% | 21µM* | -6% | 15µM* | ?
Cc1ncoc1C(=O)N1CCCC(N2CCN(c3ccccc3F)CC2)C1 (centres undefined) | 3% | 0% | 14% | -7% | -3% | i
Cc1ccsc1/C=C(\C(=O)c1ccc(OC(C)C)cc1)c1nc2ccccc2o1 | -29% | -10% | 18µM* | ? | 16µM* | i
CCOc1cc(/C=N/NC(=O)c2cc(-c3cccnc3)nc3ccccc23)ccc1O | 0% | 35% | 6.5µM* | -15% | -29% | i
Cc1ccnc(N2C(=O)OC(C)(C)C2(C)O)c1 (centres undefined) | -2% | 0% | -2% | 2% | 9% | i
SMILES | HepG2 viability | TGFb inhibitor | TDP1 cell noCPT | ATXN2 expr inh | TDP1 cell CPT | ATXN viability
Cc1cccc(NC(=O)Cn2c(SCC(=O)NCc3ccccc3)nc3ccccc32)c1C | -10% | -19% | -25% | -11% | -14% | i
CN(CCc1ccccc1)C(=O)c1cccc(NC(=O)Cc2cccc(NC(=O)C3CCCN(S(=O)(=O)c4cccc([N+](=O)[O-])c4)C3)c2)c1 (centres undefined) | -13% | -12% | ? | 0% | ? | i
CNC(=O)CN(C1CCCCC1)S(=O)(=O)c1ccc(F)cc1 | 0% | -29% | -7% | -1% | -7% | i
CC(C)CCNC(=S)Nc1ccc(Br)cc1 | -38% | ? | 16µM* | 33% | ? | i
CCCCOc1ccc(NC(=S)Nc2cc(C)nc(SCCCC)n2)cc1 | 7% | -1% | 2.9µM* | -6% | 5.8µM* | i
NC(=O)c1c(NC(=O)c2noc3c2CCCC3)sc2c1CCCC2 | 4% | -1% | ? | . | ? | .
Cc1cc(C(=O)N/N=C/c2c(C)[nH]n(-c3ccccc3)c2=O)n[nH]1 | -15% | 28% | ? | -9% | 21µM* | i
COc1ccccc1CNC(=O)CCc1c(C)nn(-c2ccc(N3CCOCC3)nn2)c1C | -2% | -16% | -10% | 5% | -18% | i
Cc1ccc(CNC(=O)c2ccc3nc(SCc4ccc(F)cc4)[nH]c3c2)cc1 | -29% | ? | 13µM* | ? | 15µM* | ?
COc1ccc(-c2noc(CSc3nc(N)cc(=O)[nH]3)n2)cc1 | -3% | -7% | 18µM* | ? | 16µM* | ?
COC(=O)c1cc(C(=O)N2CCN(c3cccc(Cl)c3)CC2)cc([N+](=O)[O-])c1 | 0% | -23% | 0.92µM* | -6% | 0.65µM* | i
CN(C)c1ccc(C(CNC(=O)c2ccc(C#N)cc2)c2c[nH]c3ccccc23)cc1 (centres undefined) | -25% | ? | 21µM* | -16% | ? | i
O=C1c2ccccc2C(c2nnnn2-c2ccc3c(c2)OCCO3)N1C1CC1 (centres undefined) | . | . | -17% | 8% | -11% | i
O=C(CCCn1c(=O)c2cccn2c2ccccc21)Nc1cccc(Cl)c1 | -37% | . | 18µM* | . | ? | .
Cc1ccc2cc(C#N)c(N3CCCN(S(=O)(=O)c4ccccc4)CC3)nc2c1C | -24% | 10% | -13% | -3% | -9% | i
C[C@H](CO)N1C[C@H](C)[C@H](CN(C)C(=O)c2ccccc2)OCc2ccccc2-c2c(n(C)c3ccccc23)C1=O | -24% | 1% | ? | ? | ? | .
OC(c1ccc(F)cc1)c1nc(-c2ccncc2)cs1 (centres undefined) | -4% | 5% | 7.3µM* | -7% | 7.3µM* | ?
COc1cc2c(cc1OC)C(CC(=O)O)N(C(=O)Nc1cc(OC)c(OC)c(OC)c1)CC2 (centres undefined) | -2% | 3% | ? | . | 3.7µM* | .
